“And” between values parts separate entries of the source, which are not always exact repeats. Equal values may be shown once. Out of some 5,500 compounds screened, about 2,000 (36%) were called active. Roughly 18% stayed inconclusive and do not appear here. No stated cut-off is given here; in the data, active means normalized growth mostly below about 0.91 (no sharp cut-off); inconclusive means no clear call, values can overlap the other calls; inactive means mostly above about 0.92. This is one part of the list.
Assay: chemical genetic growth profiling, strain panel (AID 1159580);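 further: tested at 20 µM; growth read once vehicle control cultures reached saturation at 30 °C; 1 = growth at the plate median or of vehicle wells; lower values mean less growth of the strain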
Conditions: S. cerevisiae deletion strains, growth OD

Measured: normalized growth

O=C(O)COc1cc(Cl)c(Cl)cc1Cl
inactive: locus YAL013W, strain DEP1, active compounds read low 1 | locus YAL021C, strain ccr4, active compounds read low 0.984 | locus YAL026C, strain drs2, active compounds read low 1 | locus YAL030W, strain snc1, active compounds read low 1.01 | locus YBL061C, strain skt5, active compounds read low 1 | locus YBR009C, strain hhf1, active compounds read low 1 | locus YBR021W, strain FUR4, active compounds read low 1.01 | locus YBR023C, strain chs3, active compounds read low 1 | locus YBR171W, strain sec66, active compounds read low 0.998 | locus YBR229C, strain ROT2, active compounds read low 1.01 | locus YBR231C, strain swc5, active compounds read low 1 | locus YBR279W, strain paf1, active compounds read low 1 | locus YCL011C, strain gbp2, active compounds read low 1 | locus YCL016C, strain dcc1, active compounds read low 0.988 | locus YCL029C, strain bik1, active compounds read low 1.02 | locus YCL061C, strain MRC1, active compounds read low 1 | locus YCL069W, strain vba3, active compounds read low 0.993 | locus YCR088W, strain abp1, active compounds read low 1 | locus YDL005C, strain med2, active compounds read low 0.995 | locus YDL035C, strain GPR1, active compounds read low 1.02 | locus YDL040C, strain nat1, active compounds read low 0.994 | locus YDL074C, strain BRE1, active compounds read low 1.01 | locus YDL101C, strain DUN1, active compounds read low 0.982 | locus YDL134C, strain PPH21, active compounds read low 1.01 | locus YDL185W, strain tfp1, active compounds read low 1.03 | locus YDL192W, strain arf1, active compounds read low 1.02 | locus YDR001C, strain nth1, active compounds read low 1.01 | locus YDR069C, strain doa4, active compounds read low 0.994 | locus YDR101C, strain arx1, active compounds read low 1.02 | locus YDR137W, strain rgp1, active compounds read low 1.05 | locus YDR150W, strain NUM1, active compounds read low 1 | locus YDR159W, strain sac3, active compounds read low 0.999 | locus YDR162C, strain NBP2, active compounds read low 1 | locus YDR195W, strain ref2 0.952 | locus YDR297W, strain sur2, active compounds read low 1 | locus YDR318W, strain mcm21, active compounds read low 1.02 | locus YDR334W, strain swr1, active compounds read low 0.998 | locus YDR335W, strain msn5, active compounds read low 0.994 | locus YDR388W, active compounds read low 1.02 | locus YDR392W, strain spt3, active compounds read low 1.01 | locus YDR502C, strain sam2, active compounds read low 1.01 | locus YEL003W, strain gim4, active compounds read low 1.02 | locus YEL037C, strain rad23, active compounds read low 1.01 | locus YEL061C, strain CIN8 (second series), active compounds read low 0.999 | locus YEL061C, strain CIN8, active compounds read low 1 | locus YER015W, strain faa2, active compounds read low 1 | locus YER016W, strain bim1, active compounds read low 1 | locus YER110C, active compounds read low 1.02 | locus YER111C, strain swi4, active compounds read low 0.993 | locus YER155C, strain BEM2 (second series), active compounds read low 0.989 | locus YER155C, strain BEM2, active compounds read low 1.01 | locus YER167W, strain BCK2, active compounds read low 1.02 | locus YFR010W, strain ubp6, active compounds read low 1 | locus YGL078C, strain dbp3, active compounds read low 1.02 | locus YGL086W, strain mad1, active compounds read low 1.01 | locus YGL167C, strain pmr1, active compounds read low 1 | locus YGL173C, strain kem1, active compounds read low 0.994 | locus YGL227W, strain vid30, active compounds read low 1 | locus YGL240W, strain doc1, active compounds read low 0.999 | locus YGL248W, strain PDE1, active compounds read low 1.02 | locus YGL253W, strain hxk2, active compounds read low 0.995 | locus YGR078C, strain PAC10, active compounds read low 1.02 | locus YGR135W, strain pre9, active compounds read low 1.03 | locus YGR229C, strain SMI1, active compounds read low 1.02 | locus YGR252W, strain gcn5, active compounds read low 1.04 | locus YHR013C, strain ard1, active compounds read low 0.997 | locus YHR027C, strain rpn1, active compounds read low 0.998 | locus YHR030C, strain SLT2, active compounds read low 1.01 | locus YHR079C, strain IRE1 (second series), active compounds read low 1.02 | locus YHR079C, strain IRE1, active compounds read low 1.02 | locus YHR094C, strain hxt1, active compounds read low 1.02 | locus YHR129C, strain ARP1, active compounds read low 1.01 | locus YHR142W, strain chs7, active compounds read low 1 | locus YHR200W, strain rpn10, active compounds read low 1.01 | locus YIL066C, strain RNR3, active compounds read low 1.03 | locus YIL073C, strain SPO22, active compounds read low 1.09 | locus YIL125W, strain kgd1, active compounds read low 1.02 | locus YIR030C, strain dcg1, active compounds read low 1.02 | locus YJL092W, strain hpr5, active compounds read low 0.999 | locus YJL095W, strain BCK1 (second series), active compounds read low 0.994 | locus YJL095W, strain BCK1, active compounds read low 1.02 and 1.03 | locus YJL115W, strain asf1, active compounds read low 0.991 | locus YJL129C, strain trk1, active compounds read low 0.998 | locus YJL134W, strain LCB3, active compounds read low 1.01 | locus YJL154C, strain vps35, active compounds read low 0.998 | locus YJL164C, strain tpk1, active compounds read low 1.01 | locus YJL166W, strain qcr8, active compounds read low 1.01 | locus YJL168C, strain set2, active compounds read low 1.02 | locus YJL187C, strain SWE1 (second series), active compounds read low 1.01 | locus YJL187C, strain SWE1, active compounds read low 1 | locus YJR043C, strain POL32, active compounds read low 1.01 | locus YJR066W, strain TOR1, active compounds read low 0.94
